According to PubChem BioAssay (EPA / NIEHS):
Several values for one entry are separate records, joined by “and”; a condition that tells them apart may be missing. Equal entries are not always repeated. Activity calls are given as the source filed them. Rule for the calls: active = hit-call score of the fitted dose curve at least 0.9, where 1 is the maximum; inactive = score below 0.9.

Assay: ATG_AP_1_CIS: Attagene CIS-FACTORIAL HepG2 Assay for human Activator Protein 1 (AP-1) (AID 2282931)
Settings: HepG2 Attagene cis-factorial AP-1 reporter mRNA; actives raise or lower the signal
In short: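 Cis-regulated reporter units transiently expressed in HepG2 report endogenous transcription-factor activity. Signal: reporter mRNA at 24 h, via RT-PCR and fluorescent capillary electrophoresis. Endpoint derived by bidirectional fitting, DMSO as negative control.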

Question: With `C[C@]12CC[C@@H](O)C[C@@H]1CC[C@@H]1[C@@H]2CC[C@]2(C)C(=O)CC[C@@H]12` as the compound, how does the outcome read?
Answer: Its outcome is “inactive”.

Question: With `CNC(=O)CSP(=O)(OC)OC` as the compound, how does the outcome read?
Answer: The outcome was “inactive”.

Question: Which outcome does the source give for `O=c1nc(O)n(Cl)c(=O)n1Cl` here?
Answer: The outcome was “inactive”.

Question: For `CC(C)CC(C)(c1ccc(O)cc1)c1ccc(O)cc1`, which AC50 is on record?
Answer: Its AC50 is 11.1 µM (active).

Question: For `CN(C)[C@@H]1C(=O)C(C(N)=O)=C(O)[C@@]2(O)C(=O)C3=C(O)c4c(O)ccc(Cl)c4[C@@](C)(O)[C@H]3C[C@@H]12`, which AC50 is on record?
Answer: The AC50 was 26.3 µM (active).

Question: With `N#Cc1ccc(Cl)cc1` as the compound, how does the outcome read?
Answer: The outcome was “inactive”.

Question: Which outcome does the source give for `N#CCC#N` here?
Answer: Its outcome is “inactive”.

Question: With `CC(C)[C@H](C(=O)OC(C#N)c1cccc(Oc2ccccc2)c1)c1ccc(OC(F)F)cc1` (some centres undefined) as the compound, how does the outcome read?
Answer: The outcome was “inactive”.

Question: For `c1ccc2c(c1)Oc1ccccc1O2`, which outcome is on record?
Answer: Its outcome is “inactive”.

Question: Which outcome does the source give for `BrCCCCBr` here?
Answer: Its outcome is “inactive”.

Question: For `CCOP(=S)(OCC)SCSc1cc(Cl)ccc1Cl`, which outcome is on record?
Answer: The outcome was “inactive”.

Question: Which outcome does the source give for `COC(F)(C(F)(F)C(F)(F)F)C(F)(C(F)(F)F)C(F)(F)F` (centres undefined) here?
Answer: Its outcome is “inactive”.

Question: With `BrCc1ccc(Br)cc1` as the compound, how does the outcome read?
Answer: Its outcome is “inactive”.

Question: With `CN(N=O)c1ccc([N+](=O)[O-])cc1` as the compound, how does the outcome read?
Answer: Its outcome is “inactive”.

Question: For `Fc1cccc(Cl)c1CCl`, which outcome is on record?
Answer: Its outcome is “inactive”.

Question: For `O=S1(=O)OC(c2cc(Br)c(O)c(Br)c2)(c2cc(Br)c(O)c(Br)c2)c2ccccc21`, which outcome is on record?
Answer: Its outcome is “inactive”.

Question: With `Brc1ccc(Br)cc1` as the compound, how does the outcome read?
Answer: The outcome was “inactive”.

Question: With `C[N+](C)(C)Cc1ccccc1` as the compound, how does the outcome read?
Answer: Its outcome is “inactive”.

Question: Which outcome does the source give for `CCOP(=S)(OCC)OP(=S)(OCC)OCC` here?
Answer: The outcome was “inactive”.

Question: With `O=C(N[C@H]1CN2CCC1CC2)c1ccc2c(c1)OCCO2` as the compound, how does the outcome read?
Answer: The outcome was “inactive”.

Question: For `CC1(C)COP(Oc2ccccc2)OC1`, which outcome is on record?
Answer: Its outcome is “inactive”.

Question: Which outcome does the source give for `O=[N+]([O-])c1ccc(Nc2ccccc2)cc1` here?
Answer: The outcome was “inactive”.

Question: For `O=S(=O)(F)C(F)(F)C(F)(F)C(F)(F)C(F)(F)F`, which outcome is on record?
Answer: The outcome was “inactive”.

Question: Which outcome does the source give for `Nc1ncn[nH]1` here?
Answer: The outcome was “inactive”.

Question: For `CCC[CH2][Sn]([CH2]CCC)([CH2]CCC)[CH2]CCC`, which AC50 is on record?
Answer: The AC50 was 7.55 µM (active).

Question: With `CCOP(=S)(OCC)O/N=C(\C#N)c1ccccc1` as the compound, how does the AC50 read?
Answer: Its AC50 is 42.3 µM (active).

Question: With `Clc1cc(C(Cl)(Cl)Cl)cnc1Cl` as the compound, how does the AC50 read?
Answer: Its AC50 is 12.6 µM (active).

Question: With `COC(=O)Nc1cccc(OC(=O)Nc2cccc(C)c2)c1` as the compound, how does the outcome read?
Answer: Its outcome is “inactive”.

Question: With `Brc1ccc(Oc2c(Br)cc(Br)cc2Br)c(Br)c1` as the compound, how does the outcome read?
Answer: Its outcome is “inactive”.

Question: Which outcome does the source give for `CCOP(=O)(OCC)SCCSCC` here?
Answer: Its outcome is “inactive”.

Question: Which outcome does the source give for `N#CS` here?
Answer: Its outcome is “inactive”.

Question: Which outcome does the source give for `Cc1cc(-c2cc(C)c(N)c(C)c2)cc(C)c1N` here?
Answer: The outcome was “inactive”.

Question: Which AC50 does the source give for `O=c1oc2ccccc2c(O)c1C(CC(O)c1ccc(-c2ccc(Br)cc2)cc1)c1ccccc1` (centres undefined) here?
Answer: Its AC50 is 7.97 µM (active) and 57.9 µM (active).

Question: Which outcome does the source give for `Cc1ccc2nc3sc(=O)sc3nc2c1` here?
Answer: Its outcome is “inactive”.

Question: For `CC[N+](CC)(CC)CC`, which outcome is on record?
Answer: Its outcome is “inactive”.

Question: For `CC(C)(c1ccccc1)c1cc(-n2nc3ccccc3n2)c(O)c(C(C)(C)c2ccccc2)c1`, which outcome is on record?
Answer: Its outcome is “inactive”.

Question: For `Cc1cc(C(F)(C(F)(F)F)C(F)(F)F)ccc1NC(=O)c1cccc(I)c1C(=O)NC(C)(C)CS(C)(=O)=O`, which outcome is on record?
Answer: Its outcome is “inactive”.

Question: With `N#CCCC(Br)(C#N)CBr` (centres undefined) as the compound, how does the outcome read?
Answer: The outcome was “inactive”.

Question: For `COc1ccc(N)cc1`, which outcome is on record?
Answer: Its outcome is “inactive”.
